We go through 14 compounds from PubChem BioAssay (Tox21).

Values without a mark were called inactive. Records with an inconclusive call do not appear. Activity calls are given as the source filed them. Unless noted, the call rests on the fitted dose curve; in most records, active means well fitted curve in the direction sought with a large enough effect in the repeat runs; inconclusive means weak or mixed curves; inactive means no such curve, though single readings can be large; an effect the other way counts as inactive or inconclusive.

The nature of test [1]: qHTS assay for small molecules that induce genotoxicity in human embryonic kidney cells expressing luciferase-tagged ATAD5 (AID 651632). Further: nearly all actives have a fitted effect of over 15% in size. Further: potency means the concentration at half of the fitted maximal effect. The method in brief:
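DMSO vehicle served as the control. HEK293T reporter cells, 16 hr at 37C, then 30 min Amplite at room temperature; ATAD5 induction is measured as luciferase activity.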
Background: Quantitative high-throughput screening tests each substance at several concentrations.

Test [2] is described as follows: qHTS assay for small molecule agonists of the p53 signaling pathway - cell viability (AID 651633; calls by dose curve;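 further: p53RE-bla HCT reporter cells with a stable beta-lactamase p53 reporter; series mostly up to about 83 µM; nearly all actives have a fitted effect of over 30% in size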). The method in brief: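 p53RE-bla cells were treated with compound for 16 hours at 37 C. Cytotoxicity was then measured as CellTiter-Glo luminescence after 30 min at room temperature.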
Test [3] in a line: qHTS assay for small molecules that induce genotoxicity in human embryonic kidney cells expressing luciferase-tagged ATAD5 - cell viability (AID 651634; calls by dose curve; further: nearly all actives have a fitted effect of over 25% in size). The method in brief: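 Here HEK293T cells with the ATAD5 luciferase reporter are incubated with test compounds for 15.5 hr, and cytotoxicity is then gauged by measuring protease activity in live cells using fluorescence.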
Test [4] is described as follows: qHTS assay for small molecule disruptors of the mitochondrial membrane potential - cell viability (AID 720634; calls by dose curve;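 further: human HepG2 liver cancer cells; series mostly up to about 83 µM; nearly all actives have a fitted effect of over 20% in size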). The method in brief:
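Viability of HepG2 cells is scored from ATP content by luminescence; cells are exposed to compound for 1 hr at 37 C and 5% CO2, then dosed with m-MPI dye before the CellTiter-Glo reagent.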

A short description of test [5]: qHTS assay to test for compound auto fluorescence at 590 nm (red) in HepG2 cells (AID 720674). The method in brief: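 HepG2 cells, 2,000 per well in MEM with 10% FBS, attached overnight at 37 C, then got 23 nL compound or DMSO. After 1 hr at 37 C, 5% CO2, red fluorescence was read at 540/590 nm against Rose Bengal sodium as reference.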
Test [6] is described as follows: qHTS assay to test for compound auto fluorescence at 535 nm (green) in HepG2 cells (AID 720675).
Test [7] can be described thus: qHTS assay to test for compound auto fluorescence at 460 nm (blue) in HEK293 cells (AID 720678). The method in brief: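 HEK293 cells (2,000 per well, medium with 10% dialyzed FBS) attached for 4-5 hr at 37C, then received compound and stood overnight at 37C, 5% CO2. Blue fluorescence was read at Ex/Em 405/460 nm and expressed relative to triamterene.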
Test [8] can be described thus: qHTS assay to test for compound auto fluorescence at 590 nm (red) in HEK293 cells (AID 720679). The method in brief: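 HEK293 cells (2,000/well, medium with 10% dialyzed FBS) attached for 4-5 hr at 37C, received 23 nL compound and were incubated overnight at 37C, 5% CO2. Red fluorescence was then read at 540/590nm Ex/Em, referenced to Rose Bengal sodium.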
A short description of test [9]: qHTS assay to test for compound auto fluorescence at 535 nm (green) in HEK293 cells (AID 720680).
Test [10] in a line: qHTS assay to test for compound auto fluorescence at 460 nm (blue) in HEK293 cell free culture (AID 720681). The method in brief:
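Compounds were added to cell-free DMEM with 10% FBS and fluorescence read directly. The blue channel used 405 nm excitation and 460 nm emission, with triamterene as the reference fluorophore.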

A short description of test [11]: qHTS assay to test for compound auto fluorescence at 535 nm (green) in HEK293 cell free culture (AID 720682). The method in brief: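 Using fluorescein as calibrant, autofluorescence was quantified at 485/535 nm in cell-free DMEM containing 10% FBS after pintool addition of compound or vehicle.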
Test [12] in a line: qHTS assay to test for compound auto fluorescence at 590 nm (red) in HEK293 cell free culture (AID 720683). The method in brief: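 Cell-free wells of DMEM with 10% FBS received compound, and intrinsic fluorescence was read at excitation/emission 540/590 nm. Values expressed as equivalence to Rose Bengal sodium.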
The nature of test [13]: qHTS assay to test for compound auto fluorescence at 590 nm (red) in HepG2 cell free culture (AID 720684). The method in brief:
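Rose Bengal sodium served as the reference for red signal. Test compounds were dispensed into serum-containing MEM (10% FBS) without cells, and plates were read at 540/590 nm.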

Test [14] in a line: qHTS assay to test for compound auto fluorescence at 460 nm (blue) in HepG2 cell free culture (AID 720685). The method in brief: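 Cell-free plates of MEM plus 10% FBS received 23 nL compound or DMSO vehicle; blue-channel (405/460 nm) intensity scored against triamterene as reference fluorophore.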
Test [15] can be described thus: qHTS assay to test for compound auto fluorescence at 535 nm (green) in HepG2 cell free culture (AID 720686).
The nature of test [16]: qHTS assay to test for compound auto fluorescence at 460 nm (blue) in HepG2 cells (AID 720687). The method in brief: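 HepG2 cells in MEM with 10% FBS, attached overnight at 37 C, were exposed to compound or DMSO for 1 hr at 37 C, 5% CO2. Blue fluorescence was read at 405/460 nm, with triamterene as reference fluorophore.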
Test [17] addresses Glucocorticoid receptor (Homo sapiens) (UniProt P04150). Description: qHTS assay to identify small molecule agonists of the glucocorticoid receptor (GR) signaling pathway (AID 720691; active means well fitted activation curve with a large enough effect in the signal ratio in the repeat runs, not every such curve was filed as active; the % refers to the signal ratio). The method in brief: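 Compounds in DMSO, alongside positive controls, were added to GR-bla HeLa reporter cells and incubated 18 h at 37 C; GRE-driven beta-lactamase was detected by fluorescence after 2 h with FRET substrate at room temperature.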

Test [18] has the same target. Description: qHTS assay to identify small molecule antagonists of the glucocorticoid receptor (GR) signaling pathway (AID 720692; active means well fitted inhibition curve with a large enough effect in the signal ratio in the repeat runs, not every such curve was filed as active; the % refers to the signal ratio). The method in brief:
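In a 1536-well cell format, compounds were added 4 h after seeding GR-bla HeLa cells, together with dexamethasone at 5 nM final; reporter activity was measured by FRET-substrate fluorescence following 18 h at 37 C.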

Sequence of Glucocorticoid receptor (Homo sapiens) (P04150 whole entry, looked up): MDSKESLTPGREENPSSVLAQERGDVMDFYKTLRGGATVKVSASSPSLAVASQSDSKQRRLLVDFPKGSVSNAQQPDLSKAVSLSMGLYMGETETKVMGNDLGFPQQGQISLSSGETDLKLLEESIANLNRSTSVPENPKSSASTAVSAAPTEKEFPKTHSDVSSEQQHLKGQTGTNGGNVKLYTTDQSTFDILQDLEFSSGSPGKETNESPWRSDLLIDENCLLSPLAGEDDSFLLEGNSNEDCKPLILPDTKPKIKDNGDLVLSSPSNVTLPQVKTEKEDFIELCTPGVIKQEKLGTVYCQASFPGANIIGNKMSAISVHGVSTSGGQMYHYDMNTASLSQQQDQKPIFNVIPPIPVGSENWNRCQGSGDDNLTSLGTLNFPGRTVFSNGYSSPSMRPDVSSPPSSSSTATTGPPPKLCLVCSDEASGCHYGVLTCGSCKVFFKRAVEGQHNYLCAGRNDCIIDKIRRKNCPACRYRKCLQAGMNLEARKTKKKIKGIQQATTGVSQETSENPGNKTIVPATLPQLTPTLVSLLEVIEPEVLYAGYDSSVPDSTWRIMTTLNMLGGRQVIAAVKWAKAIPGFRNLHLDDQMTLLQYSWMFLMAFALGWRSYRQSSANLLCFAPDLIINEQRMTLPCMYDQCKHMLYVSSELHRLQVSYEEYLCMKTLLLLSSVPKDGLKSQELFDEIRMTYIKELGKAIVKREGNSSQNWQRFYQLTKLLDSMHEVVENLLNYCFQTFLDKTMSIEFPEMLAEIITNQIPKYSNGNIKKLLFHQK

As for `O=Cc1ccccc1[N+](=O)[O-]`, the Potency result in [1], in test [2], in test [3], in test [4], in [7] and in test [10] was “inactive” throughout. Also, the Potency entry in test [14], in test [16], in test [17] and in test [18] was “inactive” throughout. The compound was called inactive in test [5], in test [6], in test [8], in test [9], in test [11] and in test [12]. The result in test [13] and in test [15] was inactive.

Turning to `Cn1ccc2cc3c(cc21)CCN3C(=O)Nc1cccnc1`, the Potency in test [1] is 11.9 µM (active). For the same compound, the Potency entry in [2], in test [3], in test [4], in test [7], in test [10] and in test [14] was “inactive” in each case. For the same compound, the Potency entry in [16] and in test [17] was “inactive” throughout. The outcome in test [5], in test [6], in test [8], in test [9], in test [11] and in test [12] was inactive. Moreover, the outcome in test [13] and in [15] was inactive.

Turning to `N#CCN(CC#N)CCN(CC#N)CC#N`, the Potency result in test [1], in test [2], in [3], in [4], in [7] and in test [10] was “inactive” in each case. For the same compound, the Potency result in [14], in test [16], in test [17] and in test [18] was “inactive” each time. Besides, the compound was called inactive in test [5], in [6], in test [8], in test [9], in test [11] and in test [12]. The compound was called inactive in [13] and in test [15].

Regarding `C1=C\CC/C=C\CC/C=C\CC/1`, the Potency result in test [1], in [2], in [3], in [7], in test [10] and in test [14] was “inactive” in each case. The Potency result in test [16] and in test [17] was “inactive” each time. In addition, the outcome in test [5], in [6], in test [8], in test [9], in test [11] and in [12] was inactive. For the same compound, the result in test [13] and in test [15] was inactive.

For `CCC(=O)Nc1cccc(N)c1`, the Potency entry in test [1], in test [2], in test [3], in test [4], in test [7] and in test [10] was “inactive” each time. The Potency entry in [14], in [16], in [17] and in [18] was “inactive” throughout. Further, the compound was called inactive in [5], in test [6], in test [8], in [9], in test [11] and in [12]. In addition, the call in test [13] and in test [15] was inactive.

`CCN1CCN(c2cc3c(cc2F)c(=O)c(C(=O)O)cn3C2CC2)CC1`: the Potency result in test [1], in [2], in test [3], in [4], in [7] and in test [10] was “inactive” in each case. Further, the Potency result in [14], in test [16], in test [17] and in [18] was “inactive” in each case. Also, the compound was classed as inactive in test [5], in test [6], in [8], in test [9], in [11] and in test [12]. Besides, the compound was called inactive in test [13] and in test [15].

As for `COC(=O)CCCC(=O)O`, the Potency entry in [1], in [2], in test [3], in test [4], in [7] and in [10] was “inactive” each time. Further, the Potency result in [14], in test [16] and in test [17] was “inactive” throughout. The call in test [5], in [6], in test [8], in test [9], in [11] and in test [12] was inactive. Further, the result in test [13] and in test [15] was inactive.

Turning to `OCc1ccccn1`, the Potency result in test [1], in [2], in test [3], in test [4], in [7] and in test [10] was “inactive” throughout. For the same compound, the Potency result in test [14], in test [16], in [17] and in test [18] was “inactive” each time. Besides, the outcome in [5], in [6], in [8], in test [9], in [11] and in test [12] was inactive. Also, the result in test [13] and in [15] was inactive.

Take `CCCCCCOC(=O)CC(CC(=O)OCCCCCC)(OC(=O)CCC)C(=O)OCCCCCC`: the Potency entry in test [1], in test [2], in test [3], in test [4], in test [7] and in test [10] was “inactive” in each case. In addition, the Potency entry in test [14], in [16], in test [17] and in test [18] was “inactive” throughout. Further, the result in test [5], in [6], in test [8], in test [9], in test [11] and in [12] was inactive. Moreover, the outcome in test [13] and in test [15] was inactive.

For the compound `CCN(CC)S(=O)(=O)c1ccc(C(=O)O)cc1`, the Potency result in test [1], in test [2], in test [3], in test [4], in test [7] and in [10] was “inactive” throughout. Moreover, the Potency entry in test [14], in test [16], in [17] and in [18] was “inactive” each time. Moreover, the compound was called inactive in [5], in test [6], in [8], in test [9], in test [11] and in test [12]. For the same compound, the compound was classed as inactive in [13] and in test [15].

Regarding `COc1nc(C)nc(N)n1`, the Potency entry in test [1], in [2], in [3], in [4], in [7] and in [10] was “inactive” throughout. Also, the Potency entry in test [14], in test [16], in test [17] and in test [18] was “inactive” in each case. The compound was classed as inactive in [5], in test [6], in test [8], in [9], in [11] and in test [12]. Besides, the compound was called inactive in test [13] and in test [15].

With `C=CC(=O)N1CCOCC1`, the Potency result in test [1], in test [2], in [3], in test [7], in test [10] and in [14] was “inactive” throughout. For the same compound, the Potency entry in test [16] and in [17] was “inactive” each time. The compound was called inactive in test [5], in test [6], in test [8], in test [9], in [11] and in [12]. The call in test [13] and in [15] was inactive.

Regarding `Fc1ccccc1-c1ccccc1`, the Potency entry in [1], in test [2], in test [3], in [4], in test [7] and in [10] was “inactive” in each case. In addition, the Potency result in test [14], in [16], in [17] and in test [18] was “inactive” in each case. The call in [5], in test [6], in test [8], in [9], in test [11] and in [12] was inactive. Moreover, the call in [13] and in test [15] was inactive.

As to `C=C(C)C(=O)NCCCN(C)C`, the Potency result in [1], in test [2], in [3], in test [4], in test [7] and in test [10] was “inactive” each time. Further, the Potency entry in test [14], in test [16] and in test [17] was “inactive” in each case. Moreover, the result in test [5], in test [6], in test [8], in test [9], in [11] and in test [12] was inactive. The outcome in [13] and in [15] was inactive.
